Assay outcomes (PubChem)
Giardia kill = kills Giardia lamblia; Giardia lamblia trophozoite viability; 340,000 tested, 0.15% active; activity change, % at 7.66 µM, hits read low; in the data active means activity change below about -80%; inconclusive means between about -30% and that limit;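 further: parasites exposed to compound for two days anaerobically before the ATP read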
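Giardia trophozoites, 100 cells per well, were exposed to compounds for 48 hrs at 37 deg C under anaerobic conditions; viability was then read as ATP content by bioluminescence after 15-30 min at room temperature.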
MCF10A rerep = induces DNA re-replication in MCF 10a normal breast cells; MCF 10A DNA re-replication, Hoechst nuclear intensity, 48 h; Potency, µM (titrated, usually from 46.1 µM), usual class: activators; 350,000 tested, 2.9% active; further: nearly all actives have a fitted effect of over 50% in size
BCR signal inh = inhibitors of chronic active B-cell receptor signaling. AID 493014. Potency, µM (top dose mostly 46.1 µM), usual class: inhibitors. ABC-DLBCL IkBa-CBG/CBR reporter, luminescence ratio, 4 h. 340,000 tested, 0.05% active; active means well fitted inhibition curve with a large enough effect in the signal ratio, with a control signal flat, not every such curve was filed as active; inconclusive means small, poorly fitted or top-dose-only effect, or effect the other way, or a change in a side signal; the % refers to the signal ratio
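Doxycycline induced both beetle luciferases in TMD8 lymphoma cells; IKK-driven degradation limits the IkappaBalpha-fused green signal, while red luminescence normalises for cell number and nonspecific effects. Compounds tested up to 46 uM, 4 hrs.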
SW480 rerep = inducers of DNA re-replication in SW480 colon cancer cells | Potency, µM (top dose mostly 46.1 µM), hits mostly activators | SW480 DNA re-replication, Hoechst DNA content imaging, 48 h | 340,000 tested, 1.8% active; further: nearly all actives have a fitted effect of over 55% in size
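First, 250 cells per well were seeded. Next, compound or vehicle (23 nL) was pinned in, plates sat 48 hr at 37 C. Finally Hoechst was added for 40 min before fluorescence scanning.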
RORg inh = blocks mouse ROR gamma transcriptional activity | Potency, µM (top dose mostly 53.6 µM), hits mostly inhibitors | 310,000 tested, 5.4% active | P51450 | Drosophila S2 Gal4-RORgamma UAS-luciferase reporter, 20 h | AID 2551; further: nearly all actives have a fitted effect of over 60% in size
Target sequence (P51450 whole entry, looked up, the tested form may be a part): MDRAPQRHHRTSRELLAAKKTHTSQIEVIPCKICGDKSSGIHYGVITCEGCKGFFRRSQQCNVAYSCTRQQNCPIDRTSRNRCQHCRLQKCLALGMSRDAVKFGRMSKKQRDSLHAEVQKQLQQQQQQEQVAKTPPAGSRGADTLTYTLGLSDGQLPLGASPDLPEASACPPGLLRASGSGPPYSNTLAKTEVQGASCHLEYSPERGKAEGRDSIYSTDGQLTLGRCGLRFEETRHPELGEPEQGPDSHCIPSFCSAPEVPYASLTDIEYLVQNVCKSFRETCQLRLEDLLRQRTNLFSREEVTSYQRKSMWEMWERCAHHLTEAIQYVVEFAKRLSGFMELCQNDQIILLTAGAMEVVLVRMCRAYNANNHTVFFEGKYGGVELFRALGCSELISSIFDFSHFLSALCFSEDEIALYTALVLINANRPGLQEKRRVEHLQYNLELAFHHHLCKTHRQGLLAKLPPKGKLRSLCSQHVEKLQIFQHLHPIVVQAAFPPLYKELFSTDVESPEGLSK
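Drosophila S2 cells stably expressing Gal4-DBD/mouse RORγ fusion under metallothionein promoter plus UAS-luciferase; compound 1 h, then 700 uM CuSO4 induction for 20 h at ambient temperature; inhibition read as reduced luminescence.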
Gal4-VP16 FLuc = counter-screen for ROR gamma inhibitors: Gal4-VP16 reporter. Drosophila S2 Gal4-VP16 UAS-luciferase, luminescence, 20 h. Potency, µM (series often up to 53.6 µM), hits mostly inhibitors. 310,000 tested, 3.5% active;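 further: Gal4-VP16 expression switched on by copper sulfate through the metallothionein promoter; nearly all actives have a fitted effect of over 50% in size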
Large screens that a line does not name were inactive. Most compounds without a hit are left out; they make up all but 8.3% or so of the library. Unless noted, the call rests on the fitted dose curve; in most records, active means well fitted curve in the direction sought with a large enough effect; inconclusive means small, poorly fitted or top-dose-only effect, or another doubt; inactive means no such curve, though single readings can be large; an effect the other way counts as inactive or inconclusive.

CCN(c1ccccc1)S(=O)(=O)c1ccc(Cl)c(NC(=O)COC(=O)c2cc(O)c3ccccc3c2O)c1	BCR signal inh inconclusive, RORg inh 10µM, Gal4-VP16 FLuc 13µM (no result: Giardia kill, MCF10A rerep, SW480 rerep)
CN(Cc1ccccc1F)Cc1cc(=O)oc2cc(O)c(Cl)cc12	MCF10A rerep 5.8µM, BCR signal inh inconclusive, SW480 rerep inconclusive
CCN1CCN(CC(=O)c2ccc(OC)cc2)CC1	MCF10A rerep 2.1µM
O=[N+]([O-])c1c(NCCCO)cc(N2CCN(Cc3ccc4c(c3)OCO4)CC2)c2nonc12	MCF10A rerep inconclusive, RORg inh 5µM, Gal4-VP16 FLuc 3.5µM
COc1ccccc1Cn1c(C(C)C)nc2ccccc21	MCF10A rerep inconclusive, RORg inh 7.94µM
O=C(c1nn2c(C(F)(F)F)cc(-c3ccco3)nc2c1Br)N1CCCc2ccccc21	MCF10A rerep 9.2µM, BCR signal inh inconclusive, SW480 rerep inconclusive
S=c1[nH]cc(-c2ccccc2)n1-c1ccccc1Cl	RORg inh 3.55µM, Gal4-VP16 FLuc 7.08µM
COc1ccc(NC(=O)CS(=O)c2ccc(Cl)c(Cl)c2)cc1 (configuration not stated)	none
CCOc1cc(/C=N/NC(N)=O)cc(Br)c1OCc1ccccc1	none
O=C(Nc1nnc(-c2ccc(F)cc2)o1)c1ccc(S(=O)(=O)N2CCOCC2)cc1	SW480 rerep 10µM, RORg inh 0.63µM, Gal4-VP16 FLuc 0.71µM
OCC1CCCCN1C(=S)Nc1ccc(Cl)cc1Cl (configuration not stated)	MCF10A rerep 0.82µM, SW480 rerep inconclusive, RORg inh inconclusive, Gal4-VP16 FLuc inconclusive
O=S(=O)(NCc1ccncc1)c1ccc(S(=O)(=O)NCC2CCCO2)cc1 (configuration not stated)	MCF10A rerep 6.5µM, Gal4-VP16 FLuc inconclusive
CC(C)Sc1sc(C(=O)O)c(-c2ccc(Cl)cc2)c1C#N	none
CCCC1=NN(C(=O)Cc2ccc(OC)c(OC)c2)C(O)(C(F)(F)F)C1 (configuration not stated)	RORg inh inconclusive
O=C(Nc1cccc(S(=O)(=O)Nc2ccccc2Cl)c1)c1ccc(Cl)nc1	BCR signal inh inconclusive, RORg inh inconclusive, Gal4-VP16 FLuc 6.31µM
CN(Cc1ccccc1)C(=O)C1CCCN1S(=O)(=O)c1ccc2c(c1)n(C)c(=O)c(=O)n2C (configuration not stated)	none
CN1C(=O)c2cccc3c(S(=O)(=O)Nc4ccccc4F)ccc1c23	MCF10A rerep inconclusive
CNc1sc(C(=O)c2ccc(F)cc2)c(N)c1-c1nc2ccccc2s1	MCF10A rerep 16.4µM, BCR signal inh inconclusive, SW480 rerep 5.17µM, RORg inh 10µM, Gal4-VP16 FLuc inconclusive
NC(=O)C(OC(=O)CNC(=O)C1CCCCC1)c1ccccc1 (configuration not stated)	none (no result: MCF10A rerep, BCR signal inh, SW480 rerep, RORg inh, Gal4-VP16 FLuc)
CC1Cc2ccccc2N1S(=O)(=O)c1cnc(Cl)c(Cl)c1 (configuration not stated)	MCF10A rerep 14.6µM, BCR signal inh inconclusive
Cc1cc2ccccn2c1C(=O)c1ccncc1	none
CNC(=S)N/N=C/c1ccc(-c2cccc(C(=O)O)c2)o1	BCR signal inh inconclusive, RORg inh 7.1µM, Gal4-VP16 FLuc inconclusive
CCOC(=O)c1ccc(NC(=O)c2nc(S(=O)(=O)Cc3ccccc3)ncc2Cl)cc1	MCF10A rerep 2.91µM, BCR signal inh inconclusive, RORg inh 7.94µM, Gal4-VP16 FLuc 4.47µM
Cc1c(N=C2N=C(NC(=O)Nc3ccc(Cl)cc3)c3ccccc32)c(=O)n(-c2ccccc2)n1C	MCF10A rerep 16µM, BCR signal inh inconclusive
N#CC1C(=N)Cc2ccccc2-c2ccccc21 (configuration not stated)	MCF10A rerep inconclusive, SW480 rerep 16.4µM (no result: BCR signal inh, RORg inh, Gal4-VP16 FLuc)
COC(=O)[C@]1(C)N[C@H](CN(C)S(=O)(=O)c2ccc(OC(F)(F)F)cc2)[C@@H]2C(=O)N(Cc3ccccc3)C(=O)[C@@H]21	none (no result: RORg inh, Gal4-VP16 FLuc)
O=C1Cc2cc(S(=O)(=O)Nc3cccc([N+](=O)[O-])c3)cc3c2N1CCC3	RORg inh inconclusive
CCCOc1ccc(/C(O)=C2/C(=O)C(=O)N(CCCN3CCOCC3)C2c2ccncc2)cc1 (configuration not stated)	none (no result: Giardia kill, MCF10A rerep, SW480 rerep)
